Only some compounds are listed: those with a hit (about 7.8% of all), similar ones and a draw of the others.
Marburg entry inh – blocks Marburg virus binding to or entry into cells. Marburg virus pseudotyped entry inhibition, cell reporter. Potency, µM (titrated, usually from 37.8 µM), usual class: inhibitors. hit rate 1.8% among 300,000. AID 540276; calls by dose curve; tested in HEK293 cells
LASV entry inh – blocks Lassa virus binding to or entry into cells. Potency, µM (doses to about 37.9 µM), hits mostly inhibitors. AID 540256. hit rate 1.2% among 300,000. Lassa virus pseudotype entry inhibition, cell reporter; calls by dose curve; tested in HEK293 cells; also: nearly all actives have a fitted effect of over 50% in size
HCMV antiviral – human cytomegalovirus inhibition | hit rate 4.5% among 410,000 | AID 1259415 | activity change, negative = inhibition, % at 57.5 µM | HFF cells, HCMV-luciferase reporter, 72 h; hits give low values; in the data active = activity change below about -60%; inconclusive = no clear call, values can overlap the other calls; inactive = above about -39%
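Two-dose cell screen: HFF monolayers treated with compounds and infected with luciferase-expressing HCMV at 1 PFU/cell, 72 h at 37C, then lysed for luciferase measurement.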
Vaccinia Venus – inhibitors of vaccinia virus (Venus reporter); AID 720580; hit rate 0.46% among 330,000; Potency, µM (titrated, usually from 36.5 µM), actives largely listed as inhibitors; Vaccinia virus Venus reporter expression, fluorescence; calls by dose curve; tested in A549 cells; also: nearly all actives have a fitted effect of over 30% in size
HCV inh – HCV inhibition; hit rate 3.4% among 340,000; Huh7.5.1 HCVcc-Cre infection, luciferase reporter, 44 h; Potency, µM (doses to about 41.8 µM), most hits filed as inhibitors; active = well fitted inhibition curve with a large enough effect; inconclusive = small, poorly fitted or top-dose-only effect, or another doubt; inactive = no such curve, though single readings can be large or run the other way
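Antiviral activity was scored by luciferase reporter output from cells infected with HCVcc-Cre (~0.5 moi) in presence of compound, 44 h infection period, cells seeded 1,000/well 4 h prior.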
Vaccinia mCherry – vaccinia inhibition (mCherry reporter); Vaccinia virus mCherry reporter infection, fluorescence; Potency, µM (series often up to 36.5 µM), actives largely listed as inhibitors; hit rate 0.63% among 310,000; calls by dose curve; tested in A549 cells; also: nearly all actives have a fitted effect of over 35% in size
A number is an active result; 0 = inactive; ? = inconclusive; - = no result given; [ ] = remark or other dose.

SMILES	Marburg entry inh	LASV entry inh	HCMV antiviral	Vaccinia Venus	HCV inh	Vaccinia mCherry
CC1(C(=O)O)NCCc2cc(O)c(O)cc21 (stereo not drawn)	-	-	-	0	-	0
COc1ccccc1C(c1c(N)n(C)c(=O)n(C)c1=O)C(C)[N+](=O)[O-] (stereo not drawn)	0	0	0	0	0	0
CCN(C(=O)c1ccc(NC(=O)Cc2ccccc2)cc1)c1ccccc1	0	0	-67	0	0	0
Clc1ccc(/C(Cc2nc3ccccc3[nH]2)=N\Nc2ccccc2)cc1	?	?	0	0	11µM	?
Cc1cc(=O)n2c3ccccc3n(CC(O)CN3CCOCC3)c2c1C#N (stereo not drawn)	0	0	0	0	?	0
Cc1c(CC(=O)NCCCC(=O)O)c(=O)oc2cc3c(cc12)CCC(C)(C)O3	?	?	-86	0	0	0
O=C(NCc1ccc2c(c1)OCO2)C1CCC(CNc2c(N3CCCC3)c(=O)c2=O)CC1 (stereo not drawn)	0	-	-84	0	0	0
Cc1ccc(CNC(=O)CN2C(=O)CSc3c2c(C)nn3-c2ccccc2)cc1	-	0	0	0	-	0
O=S1(=O)NC[C@]23C[C@H](c4ccc(F)cc4)[C@@H](C[C@@H]21)O3	-	-	-101.6	0	0	0
CC(=O)c1cn(CC(=O)Nc2ccccc2)c2ccccc12	?	?	-73	-	?	-
Cn1c(=O)oc2cc(S(=O)(=O)CCC(=O)N3CCN(c4cccc(Cl)c4)CC3)ccc21	-	0	0	0	-	0
CC(=O)Nc1ccc(Nc2nc(C)nc3c2oc2ccccc23)cc1	?	?	0	-	?	-
CCn1ncc(C2=NOC(C(=O)Nc3c(C)nn(Cc4ccc(F)cc4)c3C)C2)c1C (stereo not drawn)	-	-	-61	0	?	0
O=C(CN1C(=O)c2cccc3cccc(c23)C1=O)N1CCN(Cc2ccc3c(c2)OCO3)CC1	0	0	0	0	22.4µM	?
COc1ccc(S(=O)(=O)c2c(O)c3ccc(C(=O)NCc4ccc(F)cc4)cc3[nH]c2=O)cc1	-	0	0	0	-	0
Cc1cc(C)cc(CN2CCOc3ccc(CN4CCC(O)(c5cccnc5)CC4)cc3C2)c1	-	-	-	0	-	0
Cc1ccc(N2CCN(S(=O)(=O)c3nnc(NC(=O)c4cccc(F)c4)s3)CC2)cc1	-	0	0	?	-	?
O=C(N/N=C\c1cccc(F)c1)c1ccc(-c2ccccc2)cc1	0	0	0	0	0	0
Cc1ccc(C[n+]2cccc(-c3ccccc3)c2)c(C)c1	?	?	-95.7	0	?	0
O=[N+]([O-])c1ccc(N(CC(O)CN2CCCCC2)S(=O)(=O)c2ccccc2)cc1 (stereo not drawn)	0	0	-64	0	?	0
CCOc1ccc(NC(=O)c2ccc(F)c(S(=O)(=O)N(CC)Cc3ccccc3)c2)cc1	-	?	-97.2	0	-	0
CCc1cccc(C)c1NC(=O)CCCn1c(C)c2cnn(-c3ccccc3)c(=O)c2c1C	?	0	0	0	-	0
Cc1ccc(NC(=O)/C(C#N)=C/c2cc(C)n(-c3ccc(Br)cc3)c2C)cc1C	-	0	-108	0	-	0
COc1ccc(Cl)cc1NC(=O)c1ccc2c(c1)CCCN2S(C)(=O)=O	0	0	?	0	-	0
O=c1c(-c2ccco2)nc2ccccc2n1/C=C(/c1ccc(C(F)(F)F)cc1)n1c(=O)[nH]c2ccccc21	-	-	0	-	-	-
SMILES	Marburg entry inh	LASV entry inh	HCMV antiviral	Vaccinia Venus	HCV inh	Vaccinia mCherry
Cc1cc(/C=C2\Sc3ccccc3N2C)cc(C)[n+]1CC1CCCO1 (stereo not drawn)	?	?	-100	?	2.5µM	8.9µM
CN1CCC[C@H]1CCNC(=O)c1c(-c2ccsc2)sc2ccccc12	-	-	0	0	?	0
Cc1occc1-c1nnc(SCC(=O)c2ccc(F)cc2)n1Cc1ccco1	0	0	0	0	?	0
CCn1cc(C(=O)NCCN(C)C)c(=O)c2cc(F)c(N3CCN(C)CC3)cc21	11µM	0	0	0	0	0
O=C(Cc1nc2ccccc2[nH]1)c1ccc(Cl)cc1	0	-	0	0	?	0
COc1ccc(N(CC(=O)N/N=C/c2ccc(-c3ccc([N+](=O)[O-])cc3)o2)S(=O)(=O)c2ccc(C)cc2)cc1Cl	0	0	0	0	0	0
Cc1c(CC(=O)NCCCC(=O)O)c(=O)oc2cc3oc4c(c3cc12)CCCC4	0	0	-66	0	0	0
CCN(CC)S(=O)(=O)c1ccc(C(=O)NCCSc2c(-c3ccc(OC)cc3)[nH]c3ccccc23)cc1	?	?	0	0	-	0
CCN(CC)c1ccc(CNCCc2ccc(F)cc2)cc1	?	?	0	0	?	10µM
CCc1cccc(C)c1NC(=O)CN1C(=O)c2ccccc2Sc2ncccc21	-	0	0	0	-	0
COc1ccc(CN2C(=O)C(n3c(C)ccc3C)c3cccc(F)c32)cc1 (stereo not drawn)	-	-	0	-	-	-
Cn1c(SCC(=O)Nc2nc3ccccc3s2)ncc(C(=O)Nc2ccc(Cl)cc2)c1=O	-	0	0	0	-	0
CCN(CC)S(=O)(=O)c1ccc(-c2nnc(SCc3nnc(-c4ccc(C)cc4)o3)o2)cc1	0	0	0	?	0	0.0011µM
CCN1CCN(Cc2ccc(NC(=O)c3cc(NC(=O)c4cc(-c5ccc(OC)cc5)n[nH]4)cc(OC)c3)cc2C(F)(F)F)CC1	-	-	0	10µM	?	?
COc1cc(-c2nnc(SCC(=O)Nc3ccc(F)c(Cl)c3)o2)cc(OC)c1OC	0	0	0	0	-	0
COc1ccc(-c2cnnc(N/N=C/c3ccc(O)c(O)c3)n2)cc1	?	4.6µM	0	0	0	0
COc1ccccc1N(C)S(=O)(=O)c1ccc(C(=O)O)cc1	0	0	?	0	0	0
CSc1ncccc1C(=O)N1CCN(S(=O)(=O)c2ccc3ccccc3c2)CC1	-	-	-83	-	?	-
Cc1ccc2nc(-c3ccncc3)c(NC3CCCCC3)n2c1	0	0	0	0	?	0
O=C(NCCC1=CCCCC1)c1c(O)nc2sccn2c1=O	0	0	-	0	?	0
CCOc1ccccc1NC(=O)CCCc1nc2ccccc2c(=O)[nH]1	0	0	-87	-	0	-
Cc1c(C#N)c(NC(=O)CCl)n(Cc2cccs2)c1C	-	-	-93	-	?	-
COCC(=O)Nc1cc(C(=O)N2CCCC(C(C)=O)C2)cc2nc(-c3ccccc3)n(C)c12 (stereo not drawn)	-	-	-	0	-	0
Cc1ccc(NC(=O)COc2ccccc2C(=O)Nc2ccccc2)cc1Cl	0	0	0	0	0	0
COc1ccc(NC2=Nc3ccccc3N3C2=Nc2c(c(C)nn2-c2ccc(C)cc2)C3c2cccnc2)cc1 (stereo not drawn)	0	?	0	0	?	0
CCN1C(=NCc2ccccc2)NC(c2cccc(C(F)(F)F)c2)C(C(=O)OC)=C1C (stereo not drawn)	0	-	-	-	-	-
O=[N+]([O-])c1ccc(S(=O)Cc2ccccc2)c([N+](=O)[O-])c1 (stereo not drawn)	?	11µM	-97	0	?	0
Cn1nc(C(=O)NC2CCCCC2)c2c1-c1ccccc1S(=O)(=O)C2	-	-	-85	0[7.34 µM]	0	0[7.34 µM]
CCC(C)Cn1cnc2c(Sc3c([N+](=O)[O-])ncn3C)nc(N)nc21 (stereo not drawn)	?	0	0	?	0	16µM

Compound activity (PubChem)
